Measurements reported in the supplement of paper PMC10981050.
Values joined by “and” are separate entries in the source; they are usually repeats but may differ in a detail not shown here. Equal entries are not always repeated. Structures can show the parent of a compound that is named as a salt.

Assays:
Assay in all cases: cell viability relative to vehicle control; higher = less cytotoxic
Conditions in all cases: 10 µM
K562 = tested on: K562
Procedure, shortened: (§1)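 Screening covered the Selleck bioactive, kinase and epigenetic probe libraries, less identity-inconsistent compounds, on CRISPR-edited mutant clones and isogenic wild-type clones of four leukaemia lines. Cells, at 2000 per well in 50 µL medium, received a single 10 µM acoustically dispensed dose. After 48 h the supernatant was removed and CellTiter-Glo luminescence was read. Viability was analysed in Genedata Screener as percent of the on-plate vehicle control.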

MARIMO = tested on: MARIMO
Procedure, shortened: as §1

MOLM14 = tested on: MOLM14
Procedure, shortened: as §1

OCI-AML2 = tested on: OCI-AML2
Procedure, shortened: as §1

SMILES | cell viability (K562; SRSF2 genotype: SRSF2 P95H/wt) | cell viability (K562; SRSF2 genotype: SRSF2 wt/wt) [%] | cell viability (MARIMO; SRSF2 genotype: SRSF2 P95H/wt) [%] | cell viability (MARIMO; SRSF2 genotype: SRSF2 wt/wt) [%] | cell viability (MOLM14; SRSF2 genotype: SRSF2 P95H/wt) [%] | cell viability (MOLM14; SRSF2 genotype: SRSF2 wt/wt) [%] | cell viability (OCI-AML2; SRSF2 genotype: P95H/wt) [%] | cell viability (OCI-AML2; SRSF2 genotype: wt/wt) [%]
O=[N+]([O-])c1ccc(Sc2cccc[n+]2[O-])c2nonc12 | 0.23% and 0.26% | 0.23 | 0.65 | 0.24 | 0.22 | 0.25 | 0.28 | 0.27
COc1cc2ncnc(Nc3ccc(F)c(Cl)c3)c2cc1NC(=O)/C=C/CN1CCCCC1 | 63.7% and 73.8% | 87.8 | 55.2 | 58.2 | 26.9 | 54.4 | 20.2 | 37.2
CC[C@H](c1ccc(O)cc1)[C@@H](CC)c1ccc(O)cc1 [Hexestrol (Bibenzyl)] | 96.8% and 102% | 96.9 | 94.6 | 101 | 99.7 | 103 | 100 | 91.9
CCCCC[C@H](O)/C=C/[C@H]1[C@H](O)CC(=O)[C@@H]1C/C=C\CCCC(=O)O [Dinoprostone] | 99% | 99.1 | 91.4 | 79.3 | 59.1 | 62 | 74.5 | 67.5
N#Cc1cnc(Nc2cc(NC[C@H]3CNCCO3)c(C(F)(F)F)cn2)cn1 | 19% and 24.2% | 13.3 | 44.5 | 54.4 | 16.4 | 10.3 | 14.5 | 14.1
CCCCCCCCc1ccc(CCC(N)(CO)CO)cc1 [Fingolimod (FTY720) HCl] | 0.63% | 0.58 | 0.4 | 0.42 | 0.4 | 0.39 | 0.36 | 0.44
O=C1NC(=O)C(c2ccccc2)(c2ccccc2)N1 [Phenytoin (Lepitoin)] | 98.1% and 111% | 99.6 | 107 | 103 | 100 | 103 | 105 | 91.6
Nc1ccc(O)cc1 [4-Aminophenol] | 63.2% and 50.9% | 83.5 | 45.6 | 50 | 12.1 | 23.2 | 3.01 | 12
COc1nc(N)nc2c1ncn2[C@@H]1O[C@H](CO)[C@@H](O)[C@@H]1O [Nelarabine (Arranon)] | 98.2% and 96.9% | 99.6 | 95.5 | 91.2 | 90.7 | 93.5 | 94.7 | 94.5
Cn1nc(C(C)(C)C)cc1C(=O)N[C@@H](Cc1cccc(Cl)c1)C(=O)NCC#N [Cathepsin Inhibitor 1] | 93.5% and 89.9% | 83.2 | 93.1 | 100 | 92.4 | 98.4 | 97.8 | 95.9
COc1cccc2c1C(=O)c1c(O)c3c(c(O)c1C2=O)C[C@@](O)(C(=O)CO)C[C@@H]3O[C@H]1C[C@H](N)[C@@H](O)[C@H](C)O1 [Epirubicin Hydrochloride] | 4.6% and 11.6% | 7.29 | 4.26 | 2.14 | 1.38 | 0.76 | 1.59 | 11.3
Nc1cc(F)ccc1NC(=O)/C=C/c1cnn(C/C=C/c2ccccc2)c1 | 89.5% and 93.8% | 83.6 | 77.8 | 100 | 90.5 | 94.2 | 104 | 87.4
CC1=C(/C=C/C(C)=C/C=C/C(C)=C/C(=O)O)C(C)(C)CCC1 [All-trans Retinoic Acid (Tretinoin)] | 88.7% and 90.3% | 93 | 68.7 | 73.6 | 54.2 | 75.3 | 11.3 | 37.4
N#Cc1c(N)nc(NC2CC2)nc1N [Dicyclanil] | 96.3% and 102% | 105 | 94.5 | 105 | 104 | 102 | 107 | 99.9
CC(C)(O)C1CCC(C)(C2C(O)CC3(C)C4CC(O)C5C(C)(C)C(O)CCC56CC46CCC23C)O1 (configuration not stated) [Cyclogalegenol] | 93.6% and 88.3% | 89.8 | 93.5 | 104 | 94 | 95.7 | 97.4 | 103
CCn1cc(-c2ccnc3[nH]c(-c4cccc(CN(C)C)c4)cc23)c(-c2ccc(NC(=O)N(C)C)cc2)n1 | 36.2% and 51.2% | 45.9 | 30.3 | 27 | 1.95 | 2.96 | 1.06 | 7.2
C[C@@H]1O[C@@H](O[C@@H]2[C@@H](O)[C@H](OCCc3ccc(O)c(O)c3)O[C@H](CO)[C@H]2OC(=O)/C=C/c2ccc(O)c(O)c2)[C@H](O)[C@H](O)[C@H]1O [Verbascoside] | 86.6% and 86% | 87.4 | 82.8 | 92.3 | 81.9 | 92.9 | 92.7 | 92.5
CC(=O)c1ccc(C)cc1O [2'-Hydroxy-4'-methylacetophenone] | 97.1% and 95% | 104 | 95.6 | 103 | 102 | 102 | 94.5 | 107
O=C(c1ccc(F)cc1)C1CCN(CCn2c(=O)[nH]c3ccccc3c2=O)CC1 [Ketanserin (Vulketan Gel)] | 98.1% and 104% | 103 | 102 | 106 | 107 | 107 | 105 | 109
